Laboratory results published in PubChem BioAssay (NCI).
About 79,000 compounds went through this panel and 15% of them were active in at least one assay; those are over-represented in the sample as a whole. Unmarked numbers belong to inactive results. The source made the active and inactive calls. Rule as the data show it: active = growth inhibition above about 70%; inactive = the rest.

Legend:
[1] = NCI Yeast Anticancer Drug Screen. Data for the rad50 strain (AID 155);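 also: 0% = growth of vehicle-only cultures of the same strain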; conditions: S. cerevisiae rad50 strain growth inhibition, stronger effect = higher value
Outline: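 Vehicle-treated cultures provide the reference for the growth inhibition reported for compound-exposed, repair-deficient yeast.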

[2] = NCI Yeast Anticancer Drug Screen. Data for the mec2-1 strain (AID 157); conditions: S. cerevisiae mec2-1 strain, stronger effect = higher value
Outline: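 Strain: mec2-1 (DNA repair/cell cycle alteration). Compound exposure, then growth measured; inhibition expressed relative to vehicle.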

[3] = NCI Yeast Anticancer Drug Screen. Data for the sgs1 mgt1 strain (AID 161);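 also: 0% = growth of cultures given vehicle only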; conditions: S. cerevisiae sgs1 mgt1 strain, stronger effect = higher value
Outline: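 Read-out: growth inhibition vs vehicle controls. Cells: mutant yeast strain deficient in DNA damage repair.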

[4] = NCI Yeast Anticancer Drug Screen. Data for the cln2 rad14 strain (AID 165);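 also: 0% = growth equal to vehicle treated cultures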; conditions: S. cerevisiae cln2 rad14 strain, stronger effect = higher value
Outline: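 Compounds are applied to the cln2 rad14 yeast strain, and growth is then compared with that of vehicle-treated cultures to give inhibition.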

[5] = NCI Yeast Anticancer Drug Screen. Data for the bub3 strain (AID 167); conditions: S. cerevisiae bub3 mutant strain, stronger effect = higher value
Outline: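 Mutant yeast screening strain plus compound; vehicle-treated cultures serve as the 0% inhibition reference.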

[6] = NCI Yeast Anticancer Drug Screen. Data for the mlh1 rad18 strain (AID 175); conditions: S. cerevisiae mlh1 rad18 strain growth inhibition, stronger effect = higher value
Outline: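 Read-out is yeast growth inhibition, calculated against vehicle-only controls. The compound was applied to a strain engineered with DNA damage repair alterations.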

[7] = at 5.0 µM (retest, dose inferred, filed as 0.5)
[8] = at 50.0 µM (retest, dose inferred, filed as 5.0)

| Compound | growth inhibition [1, 7] | growth inhibition [1, 8] | growth inhibition ([1]; at 50.0 µM) | growth inhibition [2, 7] | growth inhibition [2, 8] | growth inhibition ([2]; at 50.0 µM) | growth inhibition [3, 7] | growth inhibition [3, 8] | growth inhibition ([3]; at 50.0 µM) | growth inhibition [4, 7] | growth inhibition [4, 8] | growth inhibition ([4]; at 50.0 µM) | growth inhibition [5, 7] | growth inhibition [5, 8] | growth inhibition ([5]; at 50.0 µM) | growth inhibition [6, 7] | growth inhibition [6, 8] | growth inhibition ([6]; at 50.0 µM) |
| --- | --- | --- | --- | --- | --- | --- | --- | --- | --- | --- | --- | --- | --- | --- | --- | --- | --- | --- |
| CCNc1cc(N)[n+](CC)c2n[nH]c(/N=C/c3cc(Cl)cc(Cl)c3O)c12 | 37% | 80% (active) | 88% (active) | 26% | 77% (active) | 87.5% (active) | 41% | 98% (active) | 89.8% (active) | 63% | 98% (active) | 79.9% (active) | 87% (active) | 97% (active) | 90.3% (active) | 37% | 78% (active) | 88.2% (active) |
| CCOC(=O)c1cc(C)ccc1-c1ccc(C)cc1C(=O)OCC | 1% | 29% | 57.6% | -10% | 8% | 67.8% | 1% | 68% | 77% (active) | -1% | 17% | 3.55% | 6% | 46% | 86.8% (active) | 2% | 28% | 75.5% (active) |
| O=S(=O)(Sc1ccccc1)c1ccccc1 | 13% | 98% (active) | 79% (active) | 11% | 99% (active) | 99.1% (active) | 16% | 99% (active) | 99.3% (active) | 5% | 99% (active) | 97% (active) | 16% | 99% (active) | 97.3% (active) | 20% | 99% (active) | 99% (active) |
| Cc1c(F)c(C)c(C(=O)O)c(C)c1F | 26% | 99% (active) | 99.4% (active) | 27% | 98% (active) | 99.5% (active) | 20% | 99% (active) | 99.5% (active) | 8% | 99% (active) | 99.2% (active) | 11% | 99% (active) | 99.2% (active) | 27% | 100% (active) | 99.6% (active) |
| OC(c1ccccc1)(c1ccccc1)C(F)(Cl)Cl | 1% | 10% | 52.2% | 0% | 58% | 94.8% (active) | -4% | 15% | 64.4% | 1% | 17% | 92.9% (active) | -14% | 9% | 98.5% (active) | -2% | 37% | 39.5% |
| O=C(O)c1ccccc1/C=N/O | 1% | -4% | 1.5% | 2% | -2% | -4.2% | 0% | -2% | 3% | -2% | 1% | 93% (active) | 0% | -1% | 4.4% | 0% | -3% | 6.7% |
| O=[N+]([O-])c1cccc2c[n+](Cc3ccccc3)ccc12 | -1% | 24% | 41.7% | -1% | 19% | 1.65% | -4% | 18% | 10.1% | -13% | 15% | 38.4% | -7% | -5% | -1.05% | -7% | 12% | 12.3% |
| NC(=O)C(=CNc1nc(-c2ccc(Br)cc2)cs1)C(N)=O | -5% | 92% (active) | 99.5% (active) | -11% | 98% (active) | 99.5% (active) | -3% | 92% (active) | 99.5% (active) | -34% | 94% (active) | 98.9% (active) | -11% | 99% (active) | 99.5% (active) | -6% | 98% (active) | 99.3% (active) |
| O=S1(=O)C=C(c2ccccc2)S(=O)(=O)C=C1c1ccccc1 | -1% | 85% (active) | 89% (active) | 3% | 76% (active) | 89.7% (active) | 0% | 63% | 95.2% (active) | 0% | 94% (active) | 57.9% | -5% | 81% (active) | 91.8% (active) | 0% | 85% (active) | 91.2% (active) |
| O=C(O)c1nc2cc(C(F)(F)F)ccc2nc1Nc1ccc(Cl)c(Cl)c1 | 23% | 77% (active) | 86% (active) | 19% | 90% (active) | 80.3% (active) | -16% | 52% | 48.8% | -7% | 85% (active) | 76.5% (active) | 16% | 64% | 55.1% | 19% | 87% (active) | 79.1% (active) |
| C1=CC2OC1c1cc3ccccc3cc12 | 13% | 92% (active) | 87.5% (active) | 11% | 98% (active) | 96.5% (active) | 10% | 98% (active) | 89.9% (active) | 23% | 98% (active) | 95.6% (active) | 6% | 97% (active) | 95% (active) | 34% | 97% (active) | 95.2% (active) |
| O=C(CNc1cccc(Cl)c1)Nn1c(-c2ccccc2)nc2ccccc2c1=O | 7% | 88% (active) | 92% (active) | -1% | 69% | 87.7% (active) | 4% | 59% | 95.2% (active) | 16% | 74% (active) | 90.6% (active) | 22% | 87% (active) | 96% (active) | 4% | 86% (active) | 96.7% (active) |
| [Cu+2].[NH-]c1ccccc1O.[NH-]c1ccccc1[OH2+] | 7% | 69% | 50.6% | 20% | 80% (active) | 46.6% | 15% | 67% | 60.4% | 11% | 59% | 35.8% | 45% | 67% | 75.8% (active) | 28% | 82% (active) | 75.6% (active) |
| Oc1cccc2cc(Br)cnc12 | 24% | 99% (active) | 84% (active) | -17% | 99% (active) | 91.6% (active) | -10% | 99% (active) | 81.5% (active) | 2% | 99% (active) | 88.8% (active) | -25% | 99% (active) | 88.2% (active) | 21% | 99% (active) | 74.7% (active) |
| O=C(/C=C(/c1ccccc1)P(=O)(c1ccccc1)c1ccccc1)c1ccccc1 | -2% | 97% (active) | 97.9% (active) | -15% | 97% (active) | 98.6% (active) | -5% | 97% (active) | 98.8% (active) | -4% | 71% (active) | 97.8% (active) | -5% | 86% (active) | 97.8% (active) | 15% | 99% (active) | 98.6% (active) |
| Cc1ccc(C(=O)/C=C/c2ccco2)c(C)c1 | -9% | -12% | 11.3% | -42% | 1% | 25.9% | -14% | 15% | 63.8% | -14% | 5% | 25.8% | 2% | 4% | 54.5% | -20% | 61% | 17.6% |
| COC(=O)c1ccc2c(c1)C(O)NC(=O)O2 (stereo not given) | 16% | 97% (active) | 98.5% (active) | 15% | 97% (active) | 98% (active) | 15% | 98% (active) | 98.9% (active) | 18% | 98% (active) | 98.5% (active) | 3% | 95% (active) | 98.6% (active) | 21% | 97% (active) | 98.5% (active) |
| C#C[C@]1(OC(C)=O)CC[C@H]2[C@@H]3CCC4=CC(=O)CC[C@@H]4[C@H]3CC[C@@]21C | 4% | 16% | 97.6% (active) | 7% | 15% | 88.3% (active) | 2% | 29% | 97.2% (active) | 9% | 22% | 89.7% (active) | 5% | 13% | 93.8% (active) | 3% | 19% | 96.8% (active) |
| Cc1cc(C(=O)c2ccccc2)ccc1O | 2% | 33% | 48% | -6% | 36% | 36.9% | 3% | 47% | 46.6% | -7% | -16% | -8.4% | -3% | 3% | 48.7% | -2% | 36% | 70.1% (active) |
| Nc1nc(-c2cc3cc(Cl)ccc3o2)cs1 | 47% | 75% (active) | 1.1% | 34% | 61% | -6.7% | 39% | 75% (active) | 24.4% | 35% | 50% | 15.8% | 46% | 71% (active) | 43.7% | 51% | 79% (active) | -4.25% |
